Source: PubChem
HT1080 IDH1KD tx – toxicity to HT-1080 IDH1 knockdown cells (counter line). HT-1080 IDH1 knockdown viability, ATP luminescence, 48 h. Potency, µM (highest dose often 46.1 µM), without a hit: at the top dose activity, negative = toxicity, hits mostly cytotoxic. 360,000 compounds, 2% hits;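 also: potency is read from the fitted curve at half-maximal effect; 0% = DMSO wells and -100% = cell-free medium wells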
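CellTiter-Glo luminescence after 48 h compound exposure at 37 degrees C of IDH1-knockdown HT-1080 cells in 5% FBS RPMI. %Activity scaled between DMSO wells and cell-free media wells, with curves fitted and assigned curve classes.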
IL1B secr inh – inhibitors of inflammasome signaling (IL-1 beta secretion) | THP-1 LPS/ATP IL-1B secretion, AlphaLISA, 16 h; hits give low values | activity change, % at 57.5 µM | 360,000 compounds, 4.7% hits | AID 743279; in the data active = activity change below about -50%; inconclusive = mostly about -30% to -49%
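THP-1 cells pretreated 1 hr with compounds (up to 57.5 uM final), then stimulated with LPS (250 ng/mL final) plus ATP (1.25 mM final); secreted IL-1B measured by AlphaLISA after 16 hr, decreased signal indicating inhibition.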
TDP1 cell noCPT – qHTS for Inhibitors of human tyrosyl-DNA phosphodiesterase 1 (TDP1): qHTS in cells in absence of CPT. 420,000 compounds, 15% hits. Potency, µM (titrated, usually from 46.2 µM), inactives show at the top dose activity change, negative = growth inhibition, most hits filed as inhibitors. DT40 Tdp1-/- hTDP1 cells, no CPT, ATP luminescence, 48 h; also: potency is read from the fitted curve at half-maximal effect; nearly all actives have a fitted effect of over 55% in size
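Stably hTDP1-transfected Tdp1-null chicken DT40 cells were treated with library compounds minus camptothecin and grown for at least 48 hr at 37 °C, after which cellular ATP was quantified by luminescence.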
uPA generation – cell surface uPA generation inhibition; Potency, µM (highest dose often 38.3 µM), without a hit: top-dose activity change, negative = inhibition, hits mostly inhibitors; AID 540303; cell surface uPA generation assay, qHTS; 330,000 compounds, 0.31% hits; active = well fitted inhibition curve with a large enough effect; inconclusive = small, poorly fitted or top-dose-only effect; inactive = no such curve, though single readings can be large or run the other way; tested in mouse RAW 264.7 cells; also: potency is read from the fitted curve at half-maximal effect; nearly all actives have a fitted effect of over 55% in size
HT1080-NT tox – kills 2HG-producing HT-1080-NT fibrosarcoma cells | HT-1080-NT fibrosarcoma viability, CellTiter-Glo ATP luminescence, 48 h | Potency, µM (titrated, usually from 46.1 µM), inactives show at the highest dose activity, negative = less viability, most hits filed as cytotoxic | 360,000 compounds, 1.6% hits;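 also: NT is the 2HG producing partner of a matched IDH1 knockdown line; potency is read from the fitted curve at half-maximal effect; 0% = DMSO-treated cells and -100% = media-only wells without cells; nearly all actives have a fitted effect of over 55% in size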
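Compounds were tested in concentration-response format on HT-1080-NT cells for 48 hours at 37 degrees C. Cell viability came from CellTiter-Glo luminescence; curves were classified by r2, response magnitude and activity.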
DT40 TDP1 CPT – growth inhibition of DT40 Tdp1-/-;hTDP1 cells with camptothecin (screen for TDP1 inhibitors). 420,000 compounds, 12% hits. Potency, µM (top dose mostly 46.2 µM), inactives show top-dose activity change, negative = growth inhibition, usual class: inhibitors. AID 686979. chicken DT40 Tdp1-/-;hTDP1 cells + 20 nM CPT, ATP luminescence, 48 h; also: potency is read from the fitted curve at half-maximal effect; nearly all actives have a fitted effect of over 55% in size
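Chicken DT40 Tdp1-/- cells complemented with human TDP1, 400 cells/well, exposed to compounds plus 20 nM camptothecin for at least 48 h at 37 C; viability read as ATP content by CellTiter-Glo luminescence.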
* hit, by the source's call. In the library only some 19% were active in any assay of this set; here they are far more common. Unless noted, calls follow the shape of the dose curve; as a rule, active = well fitted curve in the direction sought with a large enough effect; inconclusive = small, poorly fitted or top-dose-only effect, or another doubt; inactive = no such curve, though single readings can be large; an effect the other way counts as inactive or inconclusive. Unless noted, % is scaled to controls: 0 for no effect and ±100 for the full control effect.

Screening CCCn1c(C)cc(/C=C(\C#N)C(=O)OCC(=O)Nc2ccc(OC)c(Cl)c2)c1C returned HT1080 IDH1KD tx -2%, IL1B secr inh 4, TDP1 cell noCPT 12µM*, uPA generation 1%, HT1080-NT tox -3% and DT40 TDP1 CPT -27%.
`Cc1ccc(Nc2c([N+](=O)[O-])ccc3nonc23)cc1C` gave HT1080 IDH1KD tx 1%, IL1B secr inh -16, TDP1 cell noCPT 2%, uPA generation 0%, HT1080-NT tox -2% and DT40 TDP1 CPT -3%.
For COc1ccc(/C=C/C(=O)c2ccc(C)c([N+](=O)[O-])c2)cc1O the results were HT1080 IDH1KD tx inconclusive, IL1B secr inh inconclusive, TDP1 cell noCPT 13µM*, uPA generation -13%, HT1080-NT tox -12% and DT40 TDP1 CPT inconclusive.
For CN(CC(=O)Nc1cccc(F)c1)CC(=O)NC(c1ccccc1)c1ccccc1 the results were HT1080 IDH1KD tx -15%, IL1B secr inh -20, TDP1 cell noCPT inconclusive, uPA generation -1%, HT1080-NT tox -8% and DT40 TDP1 CPT 23µM*.
COc1ccc(-c2cn3c(n2)sc2cc(C(=O)Nc4ccc(C)c(C)c4)ccc23)cc1 was read as TDP1 cell noCPT inconclusive and DT40 TDP1 CPT -28%.
Screening CC(C)(C)c1nc(SCC(=O)NNC(=O)c2ccccc2)c2ccccc2n1 returned HT1080 IDH1KD tx inconclusive, IL1B secr inh -91*, TDP1 cell noCPT inconclusive, uPA generation -5%, HT1080-NT tox inconclusive and DT40 TDP1 CPT inconclusive.
Screening CCOC(=O)C1=C(C)N(C)C(=O)NC1c1cccc([N+](=O)[O-])c1 (stereo not given) returned HT1080 IDH1KD tx -1%, IL1B secr inh -3, TDP1 cell noCPT 0%, uPA generation 4%, HT1080-NT tox 12% and DT40 TDP1 CPT -29%.
Screening Cc1ccc(C)c(N=Nc2nc3ccccc3n2C)c1 returned HT1080 IDH1KD tx 7.9µM*, IL1B secr inh -80*, TDP1 cell noCPT 3.5µM*, uPA generation inconclusive, HT1080-NT tox 4µM* and DT40 TDP1 CPT 5.8µM*.
Screening O=C(C[C@@H]1C/C=C\C[C@H](NC(=O)OCC2c3ccccc3-c3ccccc32)C(=O)OC[C@H]2CCCN2C1=O)N[C@@H](CO)Cc1ccccc1 returned HT1080 IDH1KD tx -1%, IL1B secr inh -26, TDP1 cell noCPT 4.6µM*, uPA generation -17%, HT1080-NT tox -16% and DT40 TDP1 CPT 4.6µM*.
COc1ccc(Cn2ccnc2SCC(=O)Nc2cc(C(F)(F)F)ccc2Cl)cc1 was read as TDP1 cell noCPT -15% and DT40 TDP1 CPT -7%.
For O=C(Nc1ccc(C(F)(F)F)cc1)C1=NN(C2CCS(=O)(=O)C2)C(=O)CC1 (stereo not given) the results were HT1080 IDH1KD tx -16%, IL1B secr inh -9, TDP1 cell noCPT -30%, uPA generation -16%, HT1080-NT tox -5% and DT40 TDP1 CPT -23%.
For COc1ccc(S(=O)(=O)N2CCOCC2)cc1NC(=O)COC(=O)c1[nH]c(C)c(C(C)=O)c1C the results were HT1080 IDH1KD tx -15%, IL1B secr inh 31, TDP1 cell noCPT -16%, uPA generation -4%, HT1080-NT tox -2% and DT40 TDP1 CPT -14%.
Screening Cc1cc(C)cc(OCC(=O)NNC(=O)CC(C)c2ccccc2)c1 (stereo not given) returned HT1080 IDH1KD tx 2%, IL1B secr inh -20, TDP1 cell noCPT -30%, HT1080-NT tox 0% and DT40 TDP1 CPT -23%.
Screening Nc1nc2c(ncn2[C@@H]2O[C@H](CNCc3cnc(N4CCOCC4)s3)[C@@H](O)[C@H]2O)c(=O)[nH]1 returned HT1080 IDH1KD tx 19%, IL1B secr inh -11, TDP1 cell noCPT -1%, HT1080-NT tox 12% and DT40 TDP1 CPT -14%.
Cc1ccc(C)c(N2CCN(C3(c4ccccc4)C(=O)c4ccccc4C3=O)CC2)c1 was read as TDP1 cell noCPT -23% and DT40 TDP1 CPT -10%.
Cc1cccc(C)c1OCc1nc2c3c(-c4ccccc4)c(-c4ccccc4)oc3ncn2n1 was read as TDP1 cell noCPT -11% and DT40 TDP1 CPT -4%.
For Clc1cccc(-c2cc3nc(NCCOc4ccccc4)ccn3n2)c1 the results were HT1080 IDH1KD tx -12%, IL1B secr inh -17, TDP1 cell noCPT -5%, HT1080-NT tox -7% and DT40 TDP1 CPT -2%.
COC(=O)[C@]12CCCCC=C1N(Cc1ccco1)C(=O)[C@H](CC(=O)NCCCN1CCCC1=O)C2 was read as HT1080 IDH1KD tx 10%, IL1B secr inh 22, TDP1 cell noCPT -1%, HT1080-NT tox 23% and DT40 TDP1 CPT 4%.
`COc1cc(/C=N\NC(=O)CC#N)ccc1OC/C=C/c1ccccc1` gave HT1080 IDH1KD tx inconclusive, IL1B secr inh -27, TDP1 cell noCPT inconclusive, uPA generation 2%, HT1080-NT tox -22% and DT40 TDP1 CPT 26µM*.
For Cc1ccc(Oc2nnc(-c3ccc(C)cc3)c3ccccc23)cc1 the results were HT1080 IDH1KD tx 0%, IL1B secr inh 14, TDP1 cell noCPT 15µM*, uPA generation 2%, HT1080-NT tox 14% and DT40 TDP1 CPT 21µM*.
Cc1ccc2oc(=O)c3cc(C(=O)NCCN4CCN(C)CC4)sc3c2c1 was read as HT1080 IDH1KD tx 27%, IL1B secr inh -5, TDP1 cell noCPT inconclusive, uPA generation -8%, HT1080-NT tox 8% and DT40 TDP1 CPT 23µM*.
For CCN/C=C(\C#N)S(=O)(=O)c1ccc(Br)cc1 the results were HT1080 IDH1KD tx -6%, IL1B secr inh 0, TDP1 cell noCPT 6%, uPA generation 6%, HT1080-NT tox -6% and DT40 TDP1 CPT 4%.
O=C(NCc1ccccc1)c1ccc(C(=O)N(C2CCCCC2)C2CCCCC2)cc1 was read as HT1080 IDH1KD tx -19%, IL1B secr inh inconclusive, TDP1 cell noCPT inconclusive, HT1080-NT tox 1% and DT40 TDP1 CPT 23µM*.
For CCN(C)C1CN(Cc2cn(Cc3cc(C)cc(C)c3)nn2)S(=O)(=O)C1 (stereo not given) the results were HT1080 IDH1KD tx 7%, IL1B secr inh -52*, TDP1 cell noCPT -23%, HT1080-NT tox 16% and DT40 TDP1 CPT -1%.
For CCOC(=O)[C@H]1[C@H]2COc3ccc(C)cc3[C@@H]2N2C(=O)c3ccc(F)cc3NC(=O)[C@@]12C the results were HT1080 IDH1KD tx -13%, IL1B secr inh -14, TDP1 cell noCPT -20%, uPA generation 4%, HT1080-NT tox 6% and DT40 TDP1 CPT -20%.
For CC1=C(C(=O)N2CCCCCC2)CC(CC(=O)NC2CC2)C(=O)N1Cc1ccccc1 (stereo not given) the results were HT1080 IDH1KD tx 20%, IL1B secr inh -20, TDP1 cell noCPT 2%, HT1080-NT tox 27% and DT40 TDP1 CPT 3%.
